# Many of the other results were omitted from the sample, so hits are more common in it than they were.
# Pf Dd2 growth – Plasmodium falciparum Dd2 growth inhibition. 4.3% of 120,000 active. P. falciparum Dd2 growth, SYBR Green, 72 h. Potency, µM (top dose mostly 28.9 µM), without a hit: top-dose activity, negative = inhibition, usual class: inhibitors; active means well fitted inhibition curve with a large enough effect;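 further: plate controls were DMSO vehicle for no effect and reference drug for full effect; nearly all actives have a fitted effect of over 65% in size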
#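 Readout: SYBR Green fluorescence, 485 nm excitation, 535 nm emission, after ~16 h lysis at 37C. Before that, Dd2-infected red cells (2.5% hematocrit) grew 72 h with compound, 29 uM top final concentration.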
# * marks the source's active call; other numbers are inactive results; i = inactive; [ ] = dose if it differs, or a comment. Potency means the concentration at half of the fitted maximal effect.
SMILES,Pf Dd2 growth
COc1ccc(C(=O)N2CCCC(n3cc(-c4noc(C)n4)nn3)C2)c(OC)c1 (configuration not stated),i
COC(=O)C1=C(C)N=C2SC=C(CC(=O)NC3CCCCC3)N2C1c1ccsc1 (configuration not stated),-13%
CC1(C)[C@H](Cc2cc(CC3CCCCC3)on2)C[C@@H]1NC(=O)c1ccco1,5µM*
CCC(=O)Nc1sc2c(c1C(=O)Nc1ccc(OC)cc1)CCC(C(C)(C)C)C2 (configuration not stated),-2%
Cc1oc(-c2ccc(C(=O)NCCN(C)C)cc2)nc1CS(=O)(=O)c1ccccc1,i
O=C(Cc1ccccc1)N1[C@H]2CC[C@@H]1c1cnc(-c3ccccc3)nc1C2,i
CC(=O)N1CCC(N[C@H]2C[C@@H](Cc3cc(CN(C)Cc4ccccc4)on3)C2(C)C)CC1,-26%
Cc1cc2c(cc1S(=O)(=O)Nc1cccc(C#N)c1)OCC(=O)N2,1%
Cc1cc2nc(-c3ccc(Cl)cc3)cc(C(F)(F)F)n2n1,-18%
CC1CCc2c(sc(NC(=O)COc3ccccc3)c2C(=O)Nc2ccccc2Cl)C1 (configuration not stated),98%
COc1ccc(CN2CCNc3cc(Nc4ccccc4)ncc3C2)cc1O,i
c1ccc(Nc2cc3c(cn2)CN(Cc2cccs2)CCN3)cc1,7.9µM*
O=C1N(Cc2ccccc2F)CCOC12CCN([S+](=O)([O-])c1cccnc1)CC2,-20%[44.1 µM]
O=C1CC(c2ccccc2)N(C(=O)CNC(=O)c2c[nH]c3ccccc23)CCCCCN1 (configuration not stated),i
COc1ccc(OC)c(CNS(=O)(=O)c2ccc3c(c2)CCCN3C(C)=O)c1,9%
CC1(C)O[C@H]2[C@@H](O1)[C@@H](C(=O)Nc1ccccc1O)O[C@@H]1OC(C)(C)O[C@@H]12,17%
CC(=O)c1ccc(NC(=O)N2C[C@@H]3C[C@H](C2)c2ccc(NC(=O)c4cccs4)c(=O)n2C3)cc1,-2%
CC(C)Oc1ccc(CN2CCC(CO)(CN3CCCC3)CC2)cc1Cl,13µM*
N#Cc1ccc(CN2CC[C@H](c3nnc(Cc4ccccc4)o3)C2)cc1,i
CCOC(=O)C1=C(CNCc2ccccc2)NC(=O)NC1c1ccc(C)cc1 (configuration not stated),10µM*
COc1cccc(N2CCN(C(=O)c3nn(C)c4c3CSc3ccc(C)cc3-4)CC2)c1,20%
CN(C)c1ccc(CN2CCc3nc(C4CC4)nc(-c4ccc(O)cc4)c3CC2)cc1,-17%
CCC(=O)C1=C(c2ccc(F)cc2)N(C(=O)CC)n2c(nnc2C2CCCCC2)S1,3.2µM*
COc1ccccc1NC(=O)Cn1c(=O)n(Cc2ccccc2)c(=O)c2c3c(sc21)CN(C(C)=O)CC3,-10%
CCn1c(SCC(=O)c2ccc([N+](=O)[O-])cc2)nnc1-c1ccc(Cl)cc1,i
SMILES,Pf Dd2 growth
CC1CCC2(CC1)NC(=O)N(CC(=O)NCCC1=CCCCC1)C2=O (configuration not stated),-4%
CCOc1ccc(Nc2c(S(=O)(=O)c3ccc(C)cc3)cnc3cc(OC)c(OC)cc23)cc1,-28%
Cc1nc(-c2cccs2)cc([C@H]2CN3CC[C@H]2C[C@@H]3CO)n1,11µM*
COc1cccc(OCc2nc3ccccc3n2Cc2ccccc2)c1,50%[5.79 µM]
Cc1cnc(C)c(-c2cc(O)c3c(c2)CN(C(=O)c2ccncn2)CCO3)n1,-14%
COc1ccc(C(=O)N2CCC[C@H](n3c(=O)n(CC4CC4)c4cccnc43)C2)cc1F,13µM*
CC1CCc2c(sc(NC(=O)c3ccccc3)c2C(=O)Nc2ccccc2)C1 (configuration not stated),13µM*
C[S+](=O)([O-])N1Cc2ccccc2CC2(CCCCN2Cc2ccccc2)C1 (configuration not stated),-27%
CCOc1ccc2oc(=O)cc(CN3CCN(C(=O)c4cccc(Cl)c4)CC3)c2c1,i
CCN(CC)S(=O)(=O)c1ccc(C(=O)Nc2nc3ccc(Cl)cc3s2)cc1,14%
O=C(Nc1ccc2[nH]ccc2c1)c1cnc2c(c1)N([S+](=O)([O-])c1cccnc1)CCC2,i
O=C(OCc1ccccc1)N1CCC2(CC1)C(=NC1CCCC1)NC(=O)N2c1cc(F)cc(F)c1,i
CCC(c1cccs1)N1C(=O)[C@H]2CN(S(=O)(=O)c3c(C)noc3C)C[C@H]2C1=O (some centres not stated),i
O=C(NCCOc1ccccc1)[C@@H]1C[C@@H](c2ccc(F)cc2)N([S+](=O)([O-])c2cccnc2)C1,-22%
COc1ccc(NC(=O)CCCSc2nc(-c3ccco3)cc(C(F)(F)F)n2)c(OC)c1,i
Fc1ccccc1CN1CCNc2cc(Nc3ccccc3)ncc2C1,-28%[44.1 µM]
O=C(CN1C(=O)COc2ccc(C(=O)COc3ccccc3Cl)cc21)NCc1ccco1,i
COc1ccc(-n2nc3n(c2=O)CCN(CC2CC2)C3)cc1,13%
CCOc1ccccc1CN1CCC[C@H]1C(=O)N1CCCCCCNC(=O)CC1,6.3µM*
COCCNc1ncnc2c1c(-c1ccccc1)cn2-c1cccc(Cl)c1,8%
CCc1nc2c(c(-c3ccc(Cl)cc3)n1)CN(Cc1ccc(OC)cc1)CC2,11µM*
O=C1COCC2(CN(Cc3cc(F)ccc3F)C2)CN1Cc1ccccc1,-3%[44.1 µM]
COc1ccc(C(=O)Nc2ccc3c(c2)CCCN3S(=O)(=O)c2ccc(C)cc2)cc1,i
Cc1cnc(CC2CCN(C(=O)NC(C)C)C2)n1C(C)C (configuration not stated),-4%
Cc1nc(-c2ccc(Cl)cc2)sc1CCNC(=O)c1cccs1,39%
SMILES,Pf Dd2 growth
CC(C)(C)c1ccc(NC(=O)OC[C@H]2C[C@@H]3CCN2C[C@@H]3c2cc(C3CCCC3)nc(-c3ccncc3)n2)cc1,1µM*
C#C[C@H]1CN2CC[C@H]1C[C@@H]2CNS(=O)(=O)c1ccc(OC)cc1,3.2µM*
Cc1[nH]cnc1CN1CCNc2cc(-c3ccccc3)ncc2C1,i
O[C@H]1[C@H](NCC2CCCCC2)[C@H]2CO[C@H](O2)[C@@H]1N1CCC(Cc2ccccc2)CC1,1.4µM*
COc1cc2c(cc1OC1CCCC1)NC(=O)C21CCN(c2ccnc(C)n2)CC1,13µM*
CC[C@H]1CN2CC[C@H]1C[C@@H]2CNC(=O)Nc1cccc(C#N)c1,i
CCOCCCNC(=O)N1CCN(S(=O)(=O)c2ccc3c(ccn3C)c2)CC1,11%
CCNC(=O)Cc1ccc(N(Cc2ccccc2)C(=O)c2ccco2)cc1,i
COCc1nc(-c2cccc(NC(=O)CC[C@H]3NC(=O)c4ccccc4NC3=O)c2)n[nH]1,-15%
COc1ccc(C2Cn3nnc(C(=O)N4CCN(C(=O)c5cc(F)ccc5F)CC4)c3CO2)cc1 (configuration not stated),-11%
COc1ccc(NC(=O)CSc2nnc3c(C)cc4ccccc4n23)cc1,13%
CN(C)S(=O)(=O)N(CC(=O)NCCSCc1ccccc1)c1ccccc1,24%
O=C1NCc2ccccc2CC12CCN(Cc1ccncc1Cl)C2 (configuration not stated),10%
Cc1ccccc1-c1noc(CNCc2cc(F)ccc2C(F)(F)F)n1,27%
COc1ccc(C(=O)N2CCn3c(nn(-c4cccc(Cl)c4)c3=O)C2)cc1,3%
Cc1ccc(Cn2cc(-c3ccncc3)cc2C(=O)NCC2CC2)cc1,11µM*
CCOc1ccc(NC(=O)c2c(NC(=O)c3cccs3)sc3c2CCC(C(C)(C)C)C3)cc1 (configuration not stated),-17%
Cc1c(C(=O)NC2CC(c3nnc(CO)n3C3CC3)C2)n(C)c2c(C)cccc12 (configuration not stated),i
COc1cc2c(cc1OC1CCCC1)NC(=O)C21CCN(c2cc(NC3CC3)ncn2)CC1,-23%
CC1=NS(=O)(=O)N(Cc2ccc(C)cc2)C=C1C(=O)O,-8%
CN1CCN(Cc2nc(C3(O)CCN(C4CCCC4)CC3)cs2)CC1,4%[44.1 µM]
